# A selection: hits, their analogues and other compounds. The true share with any hit is near 3.1%.
# Bead autofluor: flagged as autofluorescent in microsphere protease counterscreen. compound autofluorescence counterscreen, microsphere flow cytometry; active compounds read high. fluorescence intensity (test concentration not listed). 360,000 compounds, 3.1% hits; in the data active = fluorescence intensity above about 16000; inconclusive = no clear call, values can overlap the other calls
# BoNT-F LC inh: inhibitors of Botulinum neurotoxin F light chain protease; 360,000 compounds, 0.22% hits; Multiplex microsphere protease cleavage assay, flow cytometry; AID 588497; inhibition, % at 10 µM; in the data active = inhibition above about 35%, passing the limit was not always enough; inconclusive = no clear call, values can overlap the other calls; also: plate controls were buffer without enzyme for full effect and enzyme alone for no effect
# PriA SSB inh: K. pneumoniae PriA-SSBct interaction inhibition. AlphaScreen SSBct-PriA binding, biotinylated peptide. inhibition, % at 33 µM. 430,000 compounds, 0.6% hits. AID 1272365; in the data active = inhibition mostly above about 37%, no sharp cut-off; inactive = mostly below about 20%;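 also: plate controls were negative control peptide for no effect and reference peptide for full effect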
# Anthrax LF inh2: inhibitors of Bacillus anthracis lethal factor protease; P15917; multiplex microsphere protease cleavage assay, LF; inhibition, % at 10 µM; 360,000 compounds, 0.12% hits; AID 588501; also: plate controls were buffer without enzyme for full effect and enzyme alone for no effect
# Target sequence (P15917 whole entry, looked up): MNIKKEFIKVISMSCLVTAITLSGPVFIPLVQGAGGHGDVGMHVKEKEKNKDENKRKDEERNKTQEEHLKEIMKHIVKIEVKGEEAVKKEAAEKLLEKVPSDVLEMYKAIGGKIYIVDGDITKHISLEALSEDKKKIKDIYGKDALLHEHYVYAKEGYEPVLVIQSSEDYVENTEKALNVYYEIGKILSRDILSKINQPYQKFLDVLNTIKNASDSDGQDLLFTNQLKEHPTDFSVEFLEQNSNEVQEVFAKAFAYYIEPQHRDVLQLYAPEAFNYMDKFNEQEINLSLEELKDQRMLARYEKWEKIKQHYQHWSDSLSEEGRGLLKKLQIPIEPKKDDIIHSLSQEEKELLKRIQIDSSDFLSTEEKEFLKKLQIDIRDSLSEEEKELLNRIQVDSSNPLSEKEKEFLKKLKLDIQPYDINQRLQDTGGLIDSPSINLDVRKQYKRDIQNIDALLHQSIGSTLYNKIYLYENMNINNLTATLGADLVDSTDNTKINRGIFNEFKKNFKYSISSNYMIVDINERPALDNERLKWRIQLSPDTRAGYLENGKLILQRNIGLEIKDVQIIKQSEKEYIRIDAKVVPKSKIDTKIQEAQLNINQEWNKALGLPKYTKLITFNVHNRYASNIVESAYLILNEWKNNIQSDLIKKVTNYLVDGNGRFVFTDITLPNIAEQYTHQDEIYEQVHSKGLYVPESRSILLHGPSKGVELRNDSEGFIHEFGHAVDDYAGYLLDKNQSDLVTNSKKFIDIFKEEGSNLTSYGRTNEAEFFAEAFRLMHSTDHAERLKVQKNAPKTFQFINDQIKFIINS
# BoNT-A LC inh2: BoNT A light chain protease inhibition | multiplex microsphere protease substrate cleavage, flow cytometry | inhibition, % at 10 µM | 360,000 compounds, 0.17% hits | AID 588499; also: plate controls were buffer without enzyme for full effect and enzyme alone for no effect
# Active calls of the source: *; i = inactive; u = inconclusive; x = no result shown. Rule as the data show it, unless noted: active = inhibition above about 30%; inconclusive = no clear call, values can overlap the other calls; inactive = below that.
SMILES,Bead autofluor,BoNT-F LC inh,PriA SSB inh,Anthrax LF inh2,BoNT-A LC inh2
COCCN(C(=O)CC(C)(C)C)c1nnc(-c2cccnc2)s1,2496,-3,-29,-12,-1
O=C(CN1C(=O)CCOc2ccccc21)Nc1nc(-c2ccccn2)cs1,x,x,93*,x,x
Cc1ccsc1C1Nc2ccc3ncccc3c2C2=C1C(=O)CCC2 (stereo not drawn),20032*,0,3,1,3
Nn1c(-c2ccccc2)n[nH]c1=S,x,x,5,x,x
CCC(C)(C)c1ccc(OCCN2C(=O)NC(C)(C)C2=O)cc1,22180*,2,-9,0,1
O=c1[nH]c2cc3c(cc2cc1CN(Cc1ccccc1)Cc1nnnn1Cc1ccco1)OCCO3,3616,0,7,2,1
CN(C)c1ccc(-c2sc(Nc3ccccc3)n[n+]2-c2ccc(F)cc2)cc1,10058,10,1,26,8
Cc1ccc(-c2[nH]nc3c2C(c2cccnc2)C(C#N)=C(N)O3)cc1 (stereo not drawn),23057*,0,-7,-3,u
O=C(O)C1CC=CCC1C(=O)N1CCN(c2nc(-c3ccccc3Cl)c3cc(Br)ccc3n2)CC1 (stereo not drawn),16567*,-56,-17,-8,-3
Cc1ccc2c(c1)C(c1ccc(N3CCOCC3)cc1)=NNC(c1cccs1)=N2,20609*,1,-3,-2,0
O=C(NCCN1CCO[C@H](c2ccccc2)C1)c1ccccc1C(F)(F)F,x,x,-5,x,x
COc1ccccc1OCC(=O)NCC1CCCCC1,23960*,-3,-7,2,-2
CNC(=S)NN=Cc1c(C)nn(-c2ccc(F)cc2)c1Cl,x,x,-8,x,x
CSc1ccccc1NC(=O)c1ccccc1N(Cc1ccccc1)S(C)(=O)=O,19711*,11,7,-11,9
CN(CC(=O)Nn1cnnc1)S(=O)(=O)c1ccc(Br)cc1,18838*,10,-8,-10,u
C=CCCCNC(=O)OC(C)(C)C,x,x,2,x,x
Cc1ccc(-c2nnn(Cc3nc4ccccc4s3)n2)cc1,21007*,4,-40,2,5
COc1ccccc1C(=O)Nc1nnc(-c2ccc(Br)cc2)s1,x,x,14,x,x
CCNC(=S)NNC(=O)c1cc(CC(C)C)nc2ccccc12,22680*,1,-30,0,u
Oc1ccc(Cc2ccccc2)c2cccnc12,3452,-6,9,-3,0
Cc1oc(-c2ccccc2F)nc1CN1CCC(C(=O)NCc2cccs2)CC1,21985*,0,1,-2,1
CC1Oc2ccccc2N(CC(=O)NC2CC2)C1=O (stereo not drawn),3023,-2,-4,-4,1
CN(C)CCN1C(=O)C(=O)C(=C(O)c2ccc(S(=O)(=O)N3CCOCC3)cc2)C1c1ccccc1 (stereo not drawn),x,x,1,x,x
Cc1nnc(SCC(=O)NCCN2C(=O)CSC2=O)n1-c1ccccc1,3453,-3,-3,-7,0
CC(=O)c1nn(-c2cccc(Br)c2)cc1C(=O)c1ccc(C)cc1,u,u,-4,u,-1
SMILES,Bead autofluor,BoNT-F LC inh,PriA SSB inh,Anthrax LF inh2,BoNT-A LC inh2
N#C/C(=C\c1ccccc1Cl)C(=O)Nc1cccc(C(F)(F)F)c1,x,x,-2,x,x
CC(/C=N/n1c(-c2cccnc2)n[nH]c1=S)=C\c1ccccc1,16837*,-1,x,-1,0
CSc1ccccc1NC(=O)c1c(C)noc1C,22017*,-6,-3,-1,-5
CC1CN(c2ccc([N+](=O)[O-])c3cccnc23)CC(C)N1 (stereo not drawn),x,x,38*,x,x
O=C(CN1CCN(c2ccccn2)CC1)N1c2ccccc2Sc2ccc(C(F)(F)F)cc21,17711*,-7,7,-2,-4
O=C(Cn1c(=O)oc2cc(S(=O)(=O)N3CCCC3)ccc21)NC1CCCCC1,4536,-5,-13,-6,0
c1ccc(CC2CCNC2)cc1 (stereo not drawn),x,x,12,x,x
Nc1nnnn1N=Cc1ccco1,x,x,-14,x,x
COc1cccc(-c2cc(C(=O)Nc3ccc(OC)c(OC)c3)no2)c1,19835*,1,-10,-1,1
CC(C)CC(=O)NCCOc1ccc2nnc(-c3ccccc3)n2n1,x,x,-9,x,x
COc1nc(OC)nc(N2CCC(C(=O)NCc3ccco3)CC2)n1,19494*,2,-9,0,2
COc1ccc(Nc2ncnc3c2cnn3Cc2ccc(Cl)cc2)cc1,x,x,5,x,x
CCNc1ccc(Br)cc(C(=O)/C=C/c2ccccc2Cl)c1=O,16998*,19,4,45*,52*
Cc1nnc(NC(=O)c2ccc3c(c2)C(=O)N(CCC(C)C)C3=O)s1,20485*,-1,-15,0,-1
CCOc1ccccc1C(=O)NCCC(O)c1ccco1 (stereo not drawn),x,x,0,x,x
O=C(OCc1ccc(COC(=O)c2cccnc2Cl)cc1)c1cccnc1Cl,4600,-4,-23,-7,0
COc1nc(N)c(S(=O)(=O)c2ccccc2C)cc1C#N,19846*,10,-16,-6,9
COc1ccccc1CC(=O)O/N=C(\N)Cc1cccc2ccccc12,22659*,-1,i,3,2
Cc1cccc(C)c1NC(=O)CSc1nnc(-c2ccco2)n1N,21789*,0,-13,0,1
C=CCN1C(=O)/C(=C\C=C2\N(C)c3ccccc3C2(C)C)SC1=S,4733,10,13,23,41*
Cc1nn(S(=O)(=O)N2CCC(C)CC2)c(C)c1Cl,x,x,-48,x,x
CN(C)c1ccc(CCNS(=O)(=O)c2ccc(F)c(Cl)c2)cc1,x,x,0,x,x
Cc1ccc(CNCCC2=CCCCC2)cc1,16821*,-12,8,-6,u
C/C(CC(=O)Nc1ccccn1)=N\NC(=O)c1ccc2ccccc2c1,2568,-1,x,-2,0
O=C(c1ccc2c(=O)n(Cc3ccc(Cl)cc3)c(=S)[nH]c2c1)N1CCCC1,4933,-6,13,1,-4
SMILES,Bead autofluor,BoNT-F LC inh,PriA SSB inh,Anthrax LF inh2,BoNT-A LC inh2
CC(C)SCCCCOc1ccc2ccccc2c1,21736*,-1,-41,-2,1
N#Cc1ccc(NC(=O)COC(=O)CCc2nc3ccccc3c(=O)[nH]2)cc1,26617*,-127,-3,-15,-26
O=C(N[C@@H](Nc1ncccn1)C(=O)c1ccccc1)c1ccccc1,x,x,-5,x,x
C=CCn1c(SCC(=O)NCC2CCCO2)nc2scc(-c3ccco3)c2c1=O (stereo not drawn),22083*,4,-18,0,u
CCn1c(=O)n(CC)c2cc(S(=O)(=O)N3CCCCC3)c(C)cc21,10905,-4,-3,-6,0
O=C(NCCCn1ccnc1)Nc1cccc(Cl)c1,9077,6,74*,-10,0
O=C(NCCOc1ccc2nnc(-c3ccc(F)cc3)n2n1)c1ccccc1C(F)(F)F,x,x,-1,x,x
Cc1cc(C(=O)CSc2nnc(-c3ccccc3F)o2)c(C)n1Cc1cccs1,20558*,0,-7,-1,0
CC(C)OCCCNC(=O)[C@H]1N2C(=O)c3ccccc3C2SC1(C)C (stereo partly drawn),3116,-8,-2,6,1
Cc1ccc(CNC(=O)CSc2nc3ccsc3c(=O)n2NC(=O)c2ccccc2)cc1,23505*,-3,-17,-5,-2

# Screening data (PubChem BioAssay)
